Source: PubChem BioAssay (NCI)
The panel holds about 83,000 compounds, 20% with a hit somewhere; the sample as a whole holds those more often.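 Cell lines were cultured in 96-well plates, exposed to a single compound concentration, and assessed for percent growth 48 hours later.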 A number with no mark means an inactive call. Active and inactive are the calls of the source. The calls were made as follows: active = growth percent below 10; inactive = the rest.

The molecules below were run on MCF7 breast (assay: NCI-60 one-dose screen, 48 h (100 = growth as untreated, 0 = no growth, -100 = all killed)). Settings: 10 µM unless noted.
With CC(=O)Nc1c(Cl)cc2c(c1Cl)Cc1ccccc1-2 the growth was 91.1%.
Clc1ccc(C2c3ccccc3-c3nccn32)c(Cl)c1 (configuration not stated) gave a growth of 80.5%.
Work on Cc1ccccc1NC(=O)N/C(N)=N/c1nc2ccccc2s1 yielded a growth of 19%.
For O=[N+]([O-])c1cc([N+](=O)[O-])c(N2CCCC2)cc1NN=C(c1ccc(O)cc1)c1ccc(O)cc1, the growth was 9.54% (active).
CCCCc1ccc(C(N)=O)nc1 was tested, and the growth was 86.9%.
O=C(c1ccc(N2CCOCC2)cc1[N+](=O)[O-])N1CCOCC1 gave a growth of 127%.
Cc1cc(C)c(C(=O)c2cccs2)c(C)c1 showed a growth of 99%.
For CC(C)N(Cc1ccccc1)c1c(Cl)ssc1=O, the growth was 101%.
Molecule c1ccc(-c2oc(-c3ccccc3)c3ccccc23)cc1 has a growth of 122%.
N#Cc1c(-c2ccccc2)cc(-c2ccccc2)n(CC(=O)O)c1=O showed a growth of 34.8%.
Oc1c(N=Nc2nn[nH]n2)ccc2ccccc12 gave a growth of 73.7%.
In the case of CCOC(=O)C(C(=O)OCC)C1CCCCC1, the growth was 98.6%.
In the case of CNCCCn1c2c(c3ccc(F)cc3c1=O)C(=O)c1cc(OC)cnc1-2, the growth was 0.0252% (active).
O=C1NC(=O)/C(=C/c2ccc(Cl)cc2Cl)N1 gave a growth of 95.3%.
Work on Nc1c(C(=O)Nc2cccc(Cl)c2)sc2nc3c(cc12)C(O)CCC3 (configuration not stated) yielded a growth of 17.8%.
CCN(CC)CCCCCCCNc1c2ccc(Cl)cc2nc2ccc(OC)cc12 was tested, and the growth was -32.4% (active).
Molecule Cn1c(N2N=C(c3ccc(Cl)cc3)CC2c2ccccc2)nc(-c2ccccc2)c(C#N)c1=O (configuration not stated) has a growth of 62.1%.
